{
  "source": "PubChem BioAssay AID1739",
  "about": "(National Center for Advancing Translational Sciences (NCATS), 2009)",
  "note": "Records with an inconclusive call do not appear. Activity calls are given as the source filed them. Calls come from the whole dose curve; as a rule, active = well fitted inhibition curve with a large enough effect; inconclusive = small, poorly fitted or top-dose-only effect; inactive = flat fitted curve, though single readings scatter.",
  "data": [
    {"assay": "Counterscreen Assay for Enhancers of SMN2 Splice Variant Expression: Modulation of SMN1 Expression", "details": "HEK293 SMN1-luciferase reporter, luminescence, 30-36 h; series mostly up to 22.8 µM; activity change, negative = inhibition: at the top concentration", "from_the_text": "NIH Chemical Genomics Center [NCGC] NIH Molecular Libraries Probe Production centers Network [MLPCN] MLPCN Grant: R03 MH084179-01 Assay Submitter (PI): Elliot Androphy NCGC Assay Overview: Spinal muscular atrophy (SMA) is caused by insufficient levels of the survival motor neuron protein SMN. The SMN locus on chromosome 5q13 contains two inverted copies of SMN called SMN1 and SMN2 which are 99% identical at the amino acid level. SMN1 is a fully functional protein and SMN2 skips exon 7 90% of the time. Skipping of exon 7 produces non-functional protein product. 10% of the SMN2 protein includes exon 7 and is fully functional. In the SMA disease state, mutations in the SMN1 locus are the cause of the disease state. Because only 10% of SMN2 is of the fully functional form, it is not sufficient to overcome the deficiency produced by the loss of the SMN1 product. A therapy that either increase the amount of SMN2 product made or to increase the inclusion of exon 7 has been proposed for the treatment of SMA. We have designed an assay to identify small molecules that can increase the amount of functional SMN2 product by appending a luciferase reporter gene after the native SMN2 gene, such that inclusion of exon 7 in the expressed product places the luciferase sequence in frame, thus generating functional luciferase enzyme. As a counterscreen for nonspecific modulators of expression, we have run compounds through a similar assay that measures expression of an SMN1-luciferase chimera.\nNCGC Assay Protocol Summary: This screen utilizes a luciferase reporter gene assay, combining the promoter with the major portion of the native SMN1 cDNA (exons 1 -7, intron 8 , exon 8 fused to luciferase) stably expressed in HEK293 cells. Compounds that increase luciferase signal presumably enhance expression of the functional SMN1 splice variant. Passaging media contained DMEM w/ glutamax (+phenol red) 10% FCS, 1x pen/strep, 200 ug/ml hygro, 1x sodium pyruvate. Assay media contained DMEM w/ glutamax (-phenol red) 10% FCS, 1x pen strep, 1x pyruvate Sequence, Parameter, Value, Description (1) Cells, 5 uL, 2000 cells/well, 1536 TC treated White solid bottom plate (2) Time, 10-12 hours, 37C 5% CO2 (3) Compound, 23 nl, MLSMR Library (4) Control Compound, 23 nL, Sodium butyrate st 4.5mM (final) conc (5) Time, 30-36 hours, 37C 5% CO2 (6) Reagent, 3 ul, One Glo (TM) from Promega (7) Time, 5-15 minutes, Room temp (8) Detector, Viewlux: luminescent read, 60 second integration, high speed 2x binning Keywords: Spinal muscular atrophy, SMA, SMN2, high throughput screening, MLSMR, MLPCN, NIH Roadmap, qHTS and NCGC", "values": [
      {"smiles": "Clc1ccc(-c2nnc(-c3ccccc3)nc2-c2c[nH]c3ccccc23)cc1", "activity change, negative = inhibition": "-2.01% (inactive)"},
      {"smiles": "Cc1ccc(C(=O)Cn2c3c(sc2=N)CCCC3)cc1", "Potency": "7.94 µM (active)"},
      {"smiles": "O=C(Nc1ccc([N+](=O)[O-])cc1Cl)c1cc(Cl)ccc1O", "Potency": "0.708 µM (active)"},
      {"smiles": "CCOC(=O)c1c(-c2cccc(C)c2)csc1NC(=O)c1c(-c2ccccc2)noc1C", "Potency": "0.355 µM (active)"},
      {"smiles": "COc1nc(-c2ccc(Cl)cc2)nnc1C", "activity change, negative = inhibition": "-25.9% (inactive)"},
      {"smiles": "NC(=O)N1c2ccccc2C=Cc2ccccc21", "activity change, negative = inhibition": "-14% [at 46.1 µM] (inactive)"},
      {"smiles": "NC(=O)C1(N2CCCCC2)CCN(c2nc(-c3ccccc3)cs2)CC1", "activity change, negative = inhibition": "-20.9% (inactive)"},
      {"smiles": "O=C(O)c1cccc(COc2ccc(CO)cc2Cl)c1", "Potency": "3.16 µM (active)"},
      {"smiles": "O=C(NCCc1cn2ccsc2n1)c1cccs1", "activity change, negative = inhibition": "-7.46% [at 46.1 µM] (inactive)"},
      {"smiles": "Nn1c(SCC(=O)NCCC2=CCCCC2)nnc1C1CCCCC1", "activity change, negative = inhibition": "4.9% [at 46.1 µM] (inactive)"},
      {"smiles": "COc1ccc(OC)c(-c2csc(N3CCC(c4ccccc4)CC3)n2)c1", "activity change, negative = inhibition": "-26.4% (inactive)"},
      {"smiles": "CCCc1sc(N2CCCC(C(N)=O)C2)nc1-c1ccccc1", "note": "(stereo not given)", "activity change, negative = inhibition": "-5.38% (inactive)"},
      {"smiles": "COc1ccc(-c2csc(N3CCC(c4ccccc4)CC3)n2)cc1", "activity change, negative = inhibition": "-4.14% (inactive)"},
      {"smiles": "CC(/C=C/C(=O)NO)=C\\[C@@H](C)C(=O)c1ccc(N(C)C)cc1", "Potency": "7.94 µM (active)"},
      {"smiles": "Cn1cnc2c(NCc3ccco3)ncnc21", "activity change, negative = inhibition": "-18.5% [at 46.1 µM] (inactive)"},
      {"smiles": "CC(C)(C)n1nnnc1C(c1ccc2ncccc2c1)N1CCSCC1", "note": "(stereo not given)", "activity change, negative = inhibition": "26.6% [at 46.1 µM] (inactive)"},
      {"smiles": "Clc1ccc(-c2nnc(-c3ccccc3)c(N3CCSCC3)n2)cc1", "activity change, negative = inhibition": "-5.45% (inactive)"},
      {"smiles": "Cc1[nH]c2ccccc2c1-c1nc(-c2ccc(Cl)cc2)nnc1-c1ccccc1", "activity change, negative = inhibition": "-7.98% (inactive)"},
      {"smiles": "Cc1ccc(-c2nnc(-c3ccccc3)c(N3CCOCC3)n2)cc1", "activity change, negative = inhibition": "5.25% (inactive)"},
      {"smiles": "FC(F)(F)c1nnc(-c2ccccc2)nc1Oc1ccccc1", "activity change, negative = inhibition": "-5.97% (inactive)"},
      {"smiles": "O=S(=O)(NC1CCCc2ccccc21)c1cnc[nH]1", "note": "(stereo not given)", "activity change, negative = inhibition": "-8.82% [at 46.1 µM] (inactive)"},
      {"smiles": "c1coc(CNc2ncnc3nc[nH]c23)c1", "activity change, negative = inhibition": "-14.9% [at 46.1 µM] (inactive)"},
      {"smiles": "CN1CCN(c2nc(-c3ccc(Br)cc3)nnc2-c2ccccc2)CC1", "activity change, negative = inhibition": "7.73% (inactive)"},
      {"smiles": "Nc1ccccc1-c1nnn(CC(=O)N2CCCc3ccccc32)n1", "activity change, negative = inhibition": "-9.39% [at 46.1 µM] (inactive)"},
      {"smiles": "Cn1c(C(=O)NCc2cccs2)cc2oc3ccccc3c21", "Potency": "3.16 µM (active)"},
      {"smiles": "FC(F)C(F)(F)C1=CC(c2cccs2)=NCCN1", "activity change, negative = inhibition": "-7.36% [at 46.1 µM] (inactive)"},
      {"smiles": "FC(F)(F)c1cccc(Oc2nc(-c3ccccc3)nnc2C(F)(F)F)c1", "activity change, negative = inhibition": "-15.9% (inactive)"},
      {"smiles": "Clc1ccc(-c2nnc(-c3ccc(Br)cc3)c(N3CCSCC3)n2)cc1", "activity change, negative = inhibition": "-12% (inactive)"},
      {"smiles": "Clc1nc(NCC2CCCO2)c2[nH]cnc2n1", "note": "(stereo not given)", "activity change, negative = inhibition": "-8.45% [at 46.1 µM] (inactive)"},
      {"smiles": "O=c1cc(N2CCN(c3cccc(Cl)c3)CC2)[nH]c(=O)n1C1CCCCC1", "activity change, negative = inhibition": "-20.8% [at 46.1 µM] (inactive)"},
      {"smiles": "CN(Cc1ccccc1)Cc1c(F)cccc1F", "activity change, negative = inhibition": "-5.6% [at 46.1 µM] (inactive)"},
      {"smiles": "CCCCOC(C)n1cc(F)c(=O)[nH]c1=O", "note": "(stereo not given)", "activity change, negative = inhibition": "10.5% (inactive)"},
      {"smiles": "CCC1=Nc2ccccc2-c2nnc(SC)nc2O1", "activity change, negative = inhibition": "8.48% (inactive)"},
      {"smiles": "FC(F)(F)c1cccc(-c2nnc(-c3ccccc3)c(N3CCOCC3)n2)c1", "activity change, negative = inhibition": "-12.7% (inactive)"},
      {"smiles": "O=C(Cc1c(F)cccc1Cl)N1CCN(C(=O)c2ccco2)CC1", "activity change, negative = inhibition": "-8.45% [at 46.1 µM] (inactive)"},
      {"smiles": "Fc1ccc(Oc2nc(-c3ccccc3)nnc2C(F)(F)F)cc1", "activity change, negative = inhibition": "7.18% (inactive)"},
      {"smiles": "CC(C)Nc1nc(-c2ccccc2)nnc1-c1ccccc1", "activity change, negative = inhibition": "-4.5% (inactive)"},
      {"smiles": "O=C(NCc1cccs1)C(=O)NCC1OCCCN1S(=O)(=O)c1ccccc1", "note": "(stereo not given)", "activity change, negative = inhibition": "8.45% [at 46.1 µM] (inactive)"},
      {"smiles": "c1ccc(-c2nnc(-c3ccccc3)c(-c3c[nH]c4ccccc34)n2)cc1", "activity change, negative = inhibition": "-2.82% (inactive)"},
      {"smiles": "Cc1nnc(-c2ccccc2)[nH]c1=O", "activity change, negative = inhibition": "-6.61% (inactive)"}
    ]}
  ]
}
